Source: PubChem BioAssay (Tox21)
Where “and” joins values, the source holds several entries; their conditions need not be identical. Equal values may be shown once. Results filed as inconclusive are left out. A call without a number means that no potency is given here. More than one record can exist for a structure, and the calls need not agree. Calls of active or inactive are those of the source. Unless noted, calls come from the whole dose curve; as a rule, active = well fitted curve in the direction sought with a large enough effect in the repeat runs; inconclusive = weak or mixed curves; inactive = no such curve, though single readings can be large; an effect the other way counts as inactive or inconclusive.

How the values were obtained:
[1] = qHTS assay to identify small molecule antagonists of the estrogen receptor alpha (ER-alpha) signaling pathway using the BG1 cell line in the presence of 0.1 nM 17-beta-estradiol - cell viability counter screen (AID 1259241); note: nearly all actives have a fitted effect of over 40% in size; note: potency is the fitted concentration of half-maximal effect
In short: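 VM7Luc4E2 cells (endogenous full-length ER-alpha, 4xERE-luciferase), cultured 5 days in charcoal-stripped serum, exposed to compounds with 0.1 nM 17beta-estradiol (final) for 22 hr at 37C. Viability read in same wells as live-cell protease fluorescence after 30 min.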

[2] = qHTS assay to identify small molecule antagonists of the androgen receptor (AR) signaling pathway using the MDA cell line in the presence of 0.5 nM R1881 - cell viability counter screen (AID 1259242); note: nearly all actives have a fitted effect of over 45% in size; note: potency is the fitted concentration of half-maximal effect
In short: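 Steps: plate MDA-kb2 cells, rest 5 hr at 37C without CO2; pin in compounds in DMSO; add R1881 to 0.5 nM final; incubate 16 hr; add CellTiter-Fluor, 30 min; read fluorescence.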

[3] = target: Estrogen receptor (Homo sapiens) (UniProt P03372); test: qHTS assay to identify small molecule antagonists of the estrogen receptor alpha (ER-alpha) signaling pathway using the BG1 cell line in the presence of 0.1 nM 17-beta-estradiol (AID 1259244); note: nearly all actives have a fitted effect of over 50% in size; note: potency is the fitted concentration of half-maximal effect
In short: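 Antagonist mode: compounds in DMSO are pinned onto VM7Luc4E2 reporter cells, 0.1 nM final 17beta-estradiol is added, and after 22 h at 37C luciferase luminescence is measured with ONE-Glo.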

[4] = qHTS assay to identify small molecule agonists of the sonic hedgehog signaling (Shh) pathway - cell viability counter screen (AID 1259366); note: nearly all actives have a fitted effect of over 50% in size; note: potency is the fitted concentration of half-maximal effect
In short: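 NIH/3T3-derived Gli1-Luc reporter cells, 2,000 per well, received compound after 4 h and were treated about 23 h at 37C. Viability measured in the same wells by CellTiter-Fluor fluorescence after 1 h.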

[5] = qHTS assay to identify small molecule antagonists of the sonic hedgehog signaling (Shh) pathway - cell viability counter screen (AID 1259367); note: nearly all actives have a fitted effect of over 55% in size; note: potency is the fitted concentration of half-maximal effect
In short: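 CellTiter-Fluor signal in conditioned medium-stimulated 3T3 Gli1-Luc cells, 23 hr compound exposure, 37C.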

[6] = qHTS assay to identify small molecule agonists of the sonic hedgehog signaling (Shh) pathway (AID 1259368; calls by dose curve;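 note: NIH/3T3-derived 3T3Gli1-Luc cells carrying a stable Gli1-driven firefly luciferase reporter; series mostly up to about 92 µM; nearly all actives have a fitted effect of over 15% in size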)
In short: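 Cells of a mouse NIH/3T3 clone stably expressing luciferase under the Gli1 transcriptional response element are exposed to test chemicals for 24 hr at 37 C. Pathway activation is detected as a rise in luminescence.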

[7] = qHTS assay to identify small molecule antagonists of the sonic hedgehog signaling (Shh) pathway (AID 1259369; calls by dose curve; note: nearly all actives have a fitted effect of over 45% in size; note: potency is the fitted concentration of half-maximal effect)
In short: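 Cells are plated and held 4hr at 37 C, compounds (DMSO) are pinned in, conditioned medium is added to stimulate the pathway, and after 24hr luciferase reagent is added for 30min before luminescence is read.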

[8] = qHTS assay to identify small molecule agonists of the androgen receptor (AR) signaling pathway in the presence of an antagonist - cell viability counter screen (AID 1259379); note: nearly all actives have a fitted effect of over 25% in size; note: potency is the fitted concentration of half-maximal effect
In short: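 Cytotoxicity is assessed by CellTiter-Fluor in MDA-kb2 cells carrying an MMTV-driven luciferase reporter. Cells receive 3.0uM nilutamide plus compounds at 15 concentrations and incubate 16 hr at 37C without CO2 before fluorescence reading.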

[9] = qHTS assay to identify small molecule agonists of the estrogen receptor beta (ER-beta) signaling pathway - cell viability counter screen (AID 1259380); note: nearly all actives have a fitted effect of over 30% in size; note: potency is the fitted concentration of half-maximal effect
In short: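 Cytotoxicity is measured in parallel with the reporter screen: after 16 hr compound exposure at 37C and a 2 hr LiveBLAzer step, CellTiter-Glo is added to the same ER-beta-UAS-bla HEK293T wells and luminescence read after 30 min.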

[10] = qHTS assay to identify small molecule antagonists of the estrogen receptor beta (ER-beta) signaling pathway - cell viability counter screen (AID 1259382); note: nearly all actives have a fitted effect of over 55% in size; note: potency is the fitted concentration of half-maximal effect
In short: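 Cytotoxicity counter screen multiplexed with the beta-lactamase antagonist assay: GripTite HEK293T ER-beta-bla cells were treated 16 hr with test chemicals in the presence of 1nM 17-beta-estradiol, and viability was measured by CellTiter-Glo.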

[11] = target: Estrogen receptor (Homo sapiens) (UniProt P03372); test: qHTS assay to identify small molecule agonists of the estrogen receptor alpha (ER-alpha) signaling pathway in the presence of an antagonist (AID 1259383; calls by dose curve; note: nearly all actives have a fitted effect of over 15% in size; note: potency is the fitted concentration of half-maximal effect; for activation: top concentration of the series differs between compounds)
In short: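 Agonist-mode confirmation in the presence of the ER antagonist ICI-182,780 at 10.0nM final. Breast-derived VM7Luc4E2 reporter cells were exposed to compounds for 22hr, and ERE-driven luciferase was quantified by luminescence.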

[12] = qHTS assay to identify small molecule agonists or antagonists of the thyroid stimulating hormone receptor (TSHR) signaling pathway - wild type cell line counter screen (AID 1259384; calls by dose curve)
In short: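 Counter screen in untransfected Hek293: compounds (15-point titration, triplicate) plus phosphodiesterase inhibitor Ro20-1724 added after 18 h plating; 30 min RT. Intracellular cAMP via competitive d2/cryptate immunoassay, 1 h incubation.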

[13] = target: Thyrotropin receptor (Homo sapiens) (UniProt P16473); test: qHTS assay to identify small molecule antagonists of the thyroid stimulating hormone receptor (TSHR) signaling pathway (AID 1259385; calls by dose curve; note: nearly all actives have a fitted effect of over 20% in size; note: potency is the fitted concentration of half-maximal effect)
In short: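 Antagonist mode: compound-treated TSHR-expressing HEK293 cells were stimulated with 1.5 ng/mL TSH (final) in presence of Ro20-1724 for 30 min at RT. HTRF cAMP detection after 1 h; each compound tested at 15 concentrations, triplicate.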

[14] = qHTS assay to identify small molecule phospholipidosis (PLD) inducers (AID 1259344; active = well fitted curve in the direction sought with a large enough effect; an effect the other way counts as inactive or inconclusive)
In short: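 Accumulated phospholipid, stained red by LipidTOX during 24 h compound treatment of HepG2 cells at 37 C, is quantified from images as pit number and intensity, normalised per cell using Hoechst-stained nuclei.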

[15] = qHTS assay to identify small molecule HDAC inhibitors (AID 1259364);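 note: wild-type HCT-116 cells with endogenous class I/II HDAC activity; top concentration of the series differs between compounds; nearly all actives have a fitted effect of over 45% in size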
In short: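 Cells (HCT-116, wild type) are seeded at 1,500 per well, incubated overnight, treated with compound in DMSO for 2 hr, then developed with HDAC-Glo I/II reagent for 30 min at room temperature.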

[16] = qHTS assay to identify small molecule agonists of the estrogen receptor alpha (ER-alpha) signaling pathway in the presence of an antagonist - cell viability counter screen (AID 1259386); note: nearly all actives have a fitted effect of over 30% in size; note: potency is the fitted concentration of half-maximal effect
In short: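 Cytotoxicity was measured in parallel with the ERE-luciferase agonist screen, in the same wells. The cells were VM7Luc4E2, which endogenously express ER-alpha, and treatment was with compounds plus 10.0nM ICI-182,780 for 22hr.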

[17] = qHTS assay to identify small molecule HDAC inhibitors - cell viability counter screen (AID 1259365); note: series mostly up to about 92 µM; nearly all actives have a fitted effect of over 50% in size
In short: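 Wild-type HCT-116 cells, 1,500/well, cultured overnight, then compound-treated 2 h at 37 C. Viability measured as ATP luminescence with CellTiter-Glo after 30 min at room temperature.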

[18] = target: Estrogen receptor beta (Homo sapiens) (UniProt Q92731); test: qHTS assay to identify small molecule agonists of the estrogen receptor beta (ER-beta) signaling pathway (AID 1259377; active = well fitted activation curve with a large enough effect in the signal ratio in the repeat runs, not every such curve was filed as active; the % refers to the signal ratio; note: potency is the fitted concentration of half-maximal effect)
In short: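 ER-beta-UAS-bla HEK293T cells in medium with 2% charcoal-stripped FBS were exposed to compounds for 16 h at 37C. Beta-lactamase reporter activity was read as fluorescence after 2 h with LiveBLAzer B/G FRET substrate at room temperature.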

Sequence of Thyrotropin receptor (Homo sapiens) (P16473 whole entry, looked up): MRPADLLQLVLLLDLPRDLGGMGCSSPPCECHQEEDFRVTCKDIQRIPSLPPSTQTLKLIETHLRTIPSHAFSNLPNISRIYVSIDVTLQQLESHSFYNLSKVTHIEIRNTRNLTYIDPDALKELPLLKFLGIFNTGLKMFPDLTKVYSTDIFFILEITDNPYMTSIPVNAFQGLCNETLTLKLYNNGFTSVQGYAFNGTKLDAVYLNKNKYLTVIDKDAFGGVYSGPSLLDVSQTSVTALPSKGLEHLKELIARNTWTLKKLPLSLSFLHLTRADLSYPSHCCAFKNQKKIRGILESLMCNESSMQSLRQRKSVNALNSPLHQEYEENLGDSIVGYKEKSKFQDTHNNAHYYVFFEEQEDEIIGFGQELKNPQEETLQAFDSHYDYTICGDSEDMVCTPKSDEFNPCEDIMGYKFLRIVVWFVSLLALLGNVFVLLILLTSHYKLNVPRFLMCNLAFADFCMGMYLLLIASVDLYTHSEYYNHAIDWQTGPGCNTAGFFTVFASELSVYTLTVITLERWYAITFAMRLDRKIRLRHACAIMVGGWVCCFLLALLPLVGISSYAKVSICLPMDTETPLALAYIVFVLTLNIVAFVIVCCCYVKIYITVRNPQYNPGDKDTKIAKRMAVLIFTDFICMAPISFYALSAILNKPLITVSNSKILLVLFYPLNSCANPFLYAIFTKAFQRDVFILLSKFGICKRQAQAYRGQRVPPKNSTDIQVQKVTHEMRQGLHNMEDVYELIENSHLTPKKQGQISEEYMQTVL
Sequence of Estrogen receptor beta (Homo sapiens) (Q92731 whole entry, looked up): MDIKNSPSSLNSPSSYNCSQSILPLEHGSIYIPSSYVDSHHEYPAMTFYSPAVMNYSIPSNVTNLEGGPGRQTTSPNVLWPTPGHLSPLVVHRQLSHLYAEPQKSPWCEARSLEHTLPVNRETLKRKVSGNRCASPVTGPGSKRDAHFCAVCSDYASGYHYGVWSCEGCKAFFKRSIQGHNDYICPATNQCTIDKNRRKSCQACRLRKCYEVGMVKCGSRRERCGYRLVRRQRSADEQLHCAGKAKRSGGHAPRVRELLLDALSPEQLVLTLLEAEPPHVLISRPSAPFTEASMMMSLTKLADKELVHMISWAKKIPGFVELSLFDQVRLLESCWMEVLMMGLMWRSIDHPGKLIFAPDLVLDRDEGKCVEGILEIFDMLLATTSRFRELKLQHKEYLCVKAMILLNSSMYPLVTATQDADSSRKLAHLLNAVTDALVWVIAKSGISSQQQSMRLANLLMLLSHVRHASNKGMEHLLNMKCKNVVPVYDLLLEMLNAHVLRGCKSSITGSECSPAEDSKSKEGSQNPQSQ
Sequence of Estrogen receptor (Homo sapiens) (P03372 whole entry, looked up): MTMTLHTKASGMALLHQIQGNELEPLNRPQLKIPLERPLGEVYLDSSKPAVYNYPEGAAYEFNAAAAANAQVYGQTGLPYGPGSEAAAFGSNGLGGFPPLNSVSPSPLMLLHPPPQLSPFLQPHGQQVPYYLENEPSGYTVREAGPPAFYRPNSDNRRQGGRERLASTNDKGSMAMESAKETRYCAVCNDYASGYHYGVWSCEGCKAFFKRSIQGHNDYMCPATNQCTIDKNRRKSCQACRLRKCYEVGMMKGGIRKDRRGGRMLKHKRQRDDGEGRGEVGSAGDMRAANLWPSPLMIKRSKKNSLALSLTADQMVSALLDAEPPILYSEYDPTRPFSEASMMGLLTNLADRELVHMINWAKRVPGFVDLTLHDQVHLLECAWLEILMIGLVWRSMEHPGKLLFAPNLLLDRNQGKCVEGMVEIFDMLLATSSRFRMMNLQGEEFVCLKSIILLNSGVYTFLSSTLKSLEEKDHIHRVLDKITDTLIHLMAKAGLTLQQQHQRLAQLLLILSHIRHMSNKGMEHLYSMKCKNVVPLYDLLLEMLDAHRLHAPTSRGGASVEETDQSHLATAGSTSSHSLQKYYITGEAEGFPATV

SMILES	Potency [1]	Potency [2]	Potency [3]	Potency [4]	Potency [5]	outcome [6]	Potency [7]	Potency [8]	Potency [9]	Potency [10]	Potency [11]	Potency [12]	Potency [13]	Potency [14]	Potency [15]	Potency [16]	Potency [17]	Potency [18]
COc1ccc2cc(S(=O)(=O)N[C@H](CC(=O)N[C@H](Cc3ccc(CN4[C@H](C)CCC[C@@H]4C)cc3)C(=O)N(C)C(C)C)c3ccc4c(c3)OCO4)ccc2c1	29 µM (active)	46 µM (active)	51.6 µM (active)	25.8 µM (active)	29 µM (active)	inactive	inactive	51.6 µM (active)	18.3 µM (active)	29 µM (active)	inactive	inactive	57.9 µM (active)					
CC(C)c1c(C(=O)Nc2ccccc2)c(-c2ccccc2)c(-c2ccc(F)cc2)n1CC[C@@H](O)C[C@@H](O)CC(=O)O	inactive	inactive		inactive	inactive	inactive	inactive	inactive	11.7 µM (active) and 25.5 µM (active)	13.2 µM (active) and 32.1 µM (active)		inactive	inactive	inactive	inactive	inactive		
Cc1cn([C@H]2C=C[C@@H](CO)O2)c(=O)[nH]c1=O	inactive	inactive		inactive	inactive	inactive	inactive	inactive	inactive	inactive		inactive	inactive	inactive		inactive	inactive	inactive
CN(N=O)C(=O)N[C@@H]1[C@@H](O)[C@H](O)[C@@H](CO)O[C@@H]1O	inactive	inactive	inactive	inactive	inactive	inactive	inactive	inactive	inactive	inactive	inactive	inactive	inactive	inactive		inactive		
Nc1c(N=Nc2ccc(-c3ccc(N=Nc4cc(S(=O)(=O)O)c5ccccc5c4N)cc3)cc2)cc(S(=O)(=O)O)c2ccccc12	12.2 µM (active)	27.3 µM (active)		17.2 µM (active)	15.3 µM (active)	inactive	inactive	24.3 µM (active)		inactive				inactive	inactive	17.2 µM (active)	inactive	inactive
NC1CCCCC1	inactive	inactive	inactive	inactive	inactive	inactive	inactive	inactive	inactive	inactive	1.09 µM (active) and inactive	inactive	inactive			inactive	inactive	2.75 µM (active) and inactive
CCCCCCCCCCCC[N+](C)(C)Cc1ccccc1	inactive	47.6 µM (active) and 37.4 µM (active) and 13.3 µM (active)		53.4 µM (active) and 52.8 µM (active) and 16.8 µM (active)	66.4 µM (active)	inactive	2.13 µM (active) and 419 nM (active) and 3.76 µM (active)	23.9 µM (active) and 33.3 µM (active) and 26.6 µM (active)	30 µM (active) and 29.7 µM (active) and 10.6 µM (active)	26.8 µM (active) and 37.4 µM (active) and 11.9 µM (active)		inactive	inactive	inactive	inactive		inactive	
CC1(C)O[C@@H]2C[C@H]3[C@@H]4CCC5=CC(=O)C=C[C@]5(C)[C@@]4(F)[C@@H](O)C[C@]3(C)[C@]2(C(=O)CO)O1	inactive	inactive		inactive	inactive	inactive	inactive	inactive	inactive	inactive				inactive			inactive	inactive
O=C(O)c1ccccc1	inactive	inactive	inactive	inactive	inactive	inactive	inactive	inactive	inactive	inactive	inactive	inactive	inactive		inactive	inactive		
O=C1NS(=O)(=O)c2ccccc21	inactive	inactive		inactive	inactive	inactive	inactive	inactive	inactive	inactive		inactive	inactive	inactive	inactive		inactive	
CN1[C@@H]2CC(OC(=O)[C@H](CO)c3ccccc3)C[C@H]1[C@@H]1O[C@@H]12 (stereo not given in full)	inactive	inactive	inactive	inactive	inactive	inactive	inactive	inactive	inactive	inactive	inactive	inactive	inactive	inactive		inactive		
Cc1ncc([N+](=O)[O-])n1C	inactive	inactive	inactive	inactive	inactive	inactive	inactive	inactive	inactive	inactive	inactive	inactive	inactive			inactive		
CNNCc1ccc(C(=O)NC(C)C)cc1	inactive	inactive		inactive	inactive	inactive	inactive	inactive	inactive	inactive		inactive	inactive	inactive			inactive	inactive
CC(=O)CC(c1ccccc1)c1c(O)c2ccccc2oc1=O (stereo not given)	inactive	inactive		inactive	68.9 µM (active) and inactive	inactive	27.4 µM (active) and inactive	inactive	inactive	inactive				inactive			inactive	
